Here are results for 15 compounds from PubChem BioAssay (NCATS).

Values joined by “and” are separate entries in the source; they are usually repeats but may differ in a detail not shown here. Identical values can stand only once. Records with an inconclusive call do not appear. The source holds several records for some structures; these can differ, active in one and inactive in another. Active and inactive are the calls of the source. The call rests on the fitted dose curve; in most records, active means well fitted curve in the direction sought with a large enough effect; inconclusive means small, poorly fitted or top-dose-only effect, or another doubt; inactive means no such curve, though single readings can be large; an effect the other way counts as inactive or inconclusive.

A short description of experiment [1]: qHTS Screen of the MIPE 4.0 Collection Against Ewings Sarcoma (RDES) (AID 1259252). Further: nearly all actives have a fitted effect of over 35% in size. Further: potency means the concentration at half of the fitted maximal effect. The settings on record: RD-ES Ewing sarcoma viability, CellTiter-Glo, 48 h; series mostly up to 45.8 µM. In short, it runs like this:
(§1)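 Cells plated in serum-containing RPMI (5% FBS) and treated with compound dilutions for 48 h. Readout luminescent viability; normalization relied on vehicle (no inhibition) and media-only columns (full inhibition).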
(Quantitative high-throughput screening tests each substance at several concentrations.)

A short description of experiment [2]: qHTS Screen of the MIPE 4.0 Collection Against Ewings Sarcoma (TC71) (AID 1259253). Further: nearly all actives have a fitted effect of over 40% in size. Further: potency means the concentration at half of the fitted maximal effect. The settings on record: TC71 Ewing sarcoma viability, CellTiter-Glo, 48 h; series mostly up to 45.8 µM. In short, it runs like this: as §1
Experiment [3] is described as follows: qHTS Screen of the MIPE 4.0 Collection Against Ewings Sarcoma (EW8) (AID 1259255). Further: nearly all actives have a fitted effect of over 35% in size. Further: potency means the concentration at half of the fitted maximal effect. The settings on record: EW8 Ewing sarcoma viability, CellTiter-Glo, 48 h; series mostly up to 45.8 µM. In short, it runs like this:
as §1

Experiment [4] can be described thus: qHTS Screen of the MIPE 4.0 Collection Against Ewings Sarcoma (TC32) (AID 1259256). Further: nearly all actives have a fitted effect of over 45% in size. Further: potency means the concentration at half of the fitted maximal effect. The settings on record: TC32 Ewing sarcoma viability, CellTiter-Glo, 48 h; series mostly up to 45.8 µM. The method, boiled down:
as §1

Experiment [5] can be described thus: P-glycoprotein substrates identified in KB-3-1 adenocarcinoma cell line, qHTS therapeutic library screen (AID 1346986). Further: nearly all actives have a fitted effect of over 60% in size.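 Further: potency means the concentration at half of the fitted maximal effect; potency is for cytotoxicity meaning loss of cell viability.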 The note with it: KB-3-1 parental cells viability, CellTiter-Glo, 72 h; series mostly up to 44.5 µM. In short, it runs like this:
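Dose-response cytotoxicity, KB-3-1 vs P-gp-high KB-8-5-11, no colchicine in assay medium. Read: CellTiter-Glo at 72 h.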

Experiment [6] is described as follows: P-glycoprotein substrates identified in KB-8-5-11 adenocarcinoma cell line, qHTS therapeutic library screen (AID 1346987). Further: nearly all actives have a fitted effect of over 65% in size. Further: potency means the concentration at half of the fitted maximal effect. The note with it: KB-8-5-11 (P-gp overexpressing) viability, CellTiter-Glo, 72 h; series mostly up to 44.5 µM. The method, boiled down:
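Human cervical adenocarcinoma KB-8-5-11 cells, selected in colchicine to over-express P-gp and assayed without it, were exposed for 72 h to titrated compounds. An ATP-based luminescent viability signal gave AC50.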

The nature of experiment [7]: NS1 protein of Zika virus - qHTS assay to identify small molecule inhibitors in human HEK 293 cells (AID 1347053). Further: nearly all actives have a fitted effect of over 55% in size. Further: potency means the concentration at half of the fitted maximal effect. The note with it: HEK293 ZIKV MR766 infection, NS1 TR-FRET, 24 h; series mostly up to 46.1 µM. The method, boiled down:
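Readout was TR-FRET using paired anti-NS1 antibodies after 24 h infection of HEK 293 cells with ZIKV MR766 (MOI = 0.5). Compound preceded virus by 1 h; reduced signal reflects lower NS1 expression.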

Experiment [8] in a line: Identifying Small Molecule Inhibitors of Pancreatic Cancer Stem Cells (A278, Adherent) (AID 1259361).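 Further: viability read after 48 h compound exposure; nearly all actives have a fitted effect of over 35% in size.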 The note with it: series mostly up to 46.1 µM. The method, boiled down: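 Pre-formed 14-day tumor spheroids or adherent cells dosed and incubated 48 h, 37C, 5% CO2. Viability assessed by CellTiter-Glo.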

`CCOC(=O)C1=C(C)NC2=C(C(=O)CC(C)(C)C2)C1c1ccc(-c2ccccc2)cc1` (stereo not drawn): the Potency in experiment [1] is 26.4 µM (active); in experiment [2], 26.4 µM (active); in experiment [3], 29.6 µM (active); in experiment [4] it was 23.5 µM (active); in experiment [6] it was “inactive and 23.1 µM (active)”; in experiment [7] it was 10.5 µM (active). In experiment [5], the Potency entry was “inactive”.

With `COc1ccc(-c2cc3c(C)nc(N)nc3n(C3CCC(OCCO)CC3)c2=O)cn1` (stereo not drawn), the Potency in experiment [1] is 0.118 µM (active); in experiment [2] it was 0.0743 µM (active); in experiment [3], 0.0662 µM (active); in experiment [4], 0.0264 µM (active); in experiment [5] it was 0.184 µM (active); in experiment [6], 41.8 nM (active) and 366 nM (active). In addition, the Potency in experiment [7] is 1.48 µM (active).

`Nc1ccccc1NC(=O)c1ccc(CNc2nccc(-c3cccnc3)n2)cc1`: the Potency was 1.32 µM (active) in experiment [1]; 1.05 µM (active) in experiment [2]; 1.05 µM (active) in experiment [3]; 0.935 µM (active) in experiment [4]; 2.96 µM (active) and 2.31 µM (active) in experiment [6]. In addition, the IC50 (viability decrease) in experiment [8] is 1.18 µM (active). For the same compound, in experiment [7], the Potency entry is “inactive”.

For the compound `CC(C)Nc1cc(C(F)(F)F)cc2nc(NC(=O)c3cccnc3)nn12`, the Potency in experiment [1] was 11.8 µM (active); in experiment [2], 13.2 µM (active). The Potency entry in experiment [3], in experiment [4], in experiment [5] and in experiment [7] was “inactive” throughout.

Turning to `CC(=O)Nc1nc(C)c(-c2ccc(Cl)c(S(=O)(=O)NCCO)c2)s1`, the Potency in experiment [1] is 5.9 µM (active); in experiment [2] it was 14.8 µM (active); in experiment [3] it was 16.6 µM (active); in experiment [4] it was 10.5 µM (active); in experiment [5] it was 9.2 µM (active). For the same compound, in experiment [7], the Potency entry is “inactive”.

Regarding `CCC[C@H](NC(=O)C(C#N)=Cc1cccc(Br)n1)c1ccccc1`, the Potency in experiment [1] is 7.43 µM (active); in experiment [2], 7.43 µM (active); in experiment [3], 6.62 µM (active); in experiment [4] it was 7.43 µM (active); in experiment [6], 18.7 µM (active); in experiment [7], 14.8 µM (active). Moreover, the IC50 (viability decrease) in experiment [8] is 26.4 µM (active).

With `Cc1ccc(CN2CCNCC2)cc1NC(=O)CNc1ccc(F)c(F)c1`, the Potency in experiment [1] is 6.62 µM (active); in experiment [2], 5.26 µM (active); in experiment [3] it was 26.4 µM (active); in experiment [4] it was 13.2 µM (active). For the same compound, the Potency entry in experiment [5], in experiment [6] and in experiment [7] was “inactive” throughout.

As to `Cc1cn2cc(C(=O)N(C)CCO)cc(N[C@@H]3CCOc4cccc(C)c43)c2n1`, the Potency entry in experiment [1], in experiment [2], in experiment [3], in experiment [4], in experiment [5] and in experiment [7] was “inactive” in each case.

Consider `C#Cc1cccc(Nc2ncnc3cc(OC)c(OCCCCCCC(=O)NO)cc23)c1`, for which the Potency is 0.0209 µM (active) in experiment [1], 0.0743 µM (active) in experiment [2], 0.059 µM (active) in experiment [3] and 0.0372 µM (active) in experiment [4]. The IC50 (viability decrease) in experiment [8] was 1.18 µM (active). Moreover, in experiment [7], the Potency entry was “inactive”.

Consider `CN(C)CC(C)(C)CNc1nn2c(-c3ccccc3)nnc2cc1C1CCC1`, for which the Potency in experiment [1] was 0.418 µM (active); in experiment [2], 1.05 µM (active); in experiment [3], 0.469 µM (active); in experiment [4] it was 0.469 µM (active). Moreover, the Potency result in experiment [5], in experiment [6] and in experiment [7] was “inactive” in each case.

Regarding `Cc1nc(N)ncc1-c1nc(N2CCOCC2)c2sc(C(C)(C)O)cc2n1`, the Potency was 1.66 µM (active) in experiment [1]; 5.9 µM (active) in experiment [2]; 6.62 µM (active) in experiment [3]; 2.35 µM (active) in experiment [4]; 1.03 µM (active) in experiment [5]; 1.48 µM (active) and 1.64 µM (active) in experiment [6].

Regarding `COC(=O)Nc1ccc(-c2nc(N3CCOCC3)c3cnn(C4CCN(Cc5cccnc5)CC4)c3n2)cc1`, the Potency in experiment [1] is 0.166 µM (active); in experiment [2], 0.059 µM (active); in experiment [3] it was 0.0833 µM (active); in experiment [4], 0.0469 µM (active); in experiment [5], 1.03 µM (active); in experiment [7], 16.6 µM (active).

On to `Cc1ccc(NC(=O)C2(c3ccc4c(c3)OC(F)(F)O4)CC2)nc1-c1cccc(C(=O)O)c1`, for which the Potency in experiment [1] was 0.0526 µM (active); in experiment [2], 0.0372 µM (active); in experiment [3], 0.0469 µM (active); in experiment [4], 0.0526 µM (active); in experiment [6], 526 nM (active) and inactive; in experiment [7], 0.0372 µM (active). Besides, in experiment [5], the Potency entry was “inactive”.

With `Cn1cncc1[C@@](N)(c1ccc(Cl)cc1)c1ccc2c(c1)c(-c1cccc(Cl)c1)cc(=O)n2C`, the Potency in experiment [1] is 7.43 µM (active); in experiment [2], 4.69 µM (active); in experiment [3], 5.26 µM (active); in experiment [4], 5.9 µM (active); in experiment [6], 3.72 µM (active). In experiment [8], the IC50 (viability decrease) was 23.5 µM (active).

For `Cc1c(Cn2c(C)nc3c(C(=O)O)cc(N4CCOCC4)cc32)cccc1C(F)(F)F`, the Potency in experiment [1] is 14.8 µM (active); in experiment [2] it was 10.5 µM (active); in experiment [3], 11.8 µM (active); in experiment [4], 14.8 µM (active). Also, the Potency result in experiment [5], in experiment [6] and in experiment [7] was “inactive” in each case.
